Results published in the supplement of paper PMC10338343.
± gives the standard deviation.

Each sequence was assayed on MILI (PIWIL2) piRISC loaded with L1MC piRNA (26 nt) (assay: pre-steady-state target cleavage rate (min^-1); guide: L1MC piRNA 5'p-UAACUAAAUACUAUGCAAGCUGUAGG; MIWI and MILI are mouse PIWI proteins and EfPiwi is from a freshwater sponge; tags in brackets are library labels; higher = faster piRNA-guided slicing of the target). Conditions: auxiliary factor: 500 nM mouse GTSF1.
Procedure, shortened: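 With or without 500 nM GTSF1 partner protein, 1 nM active affinity-purified piRISC carrying one synthetic guide was mixed with 0.1 nM transcribed, DNA-blocked target RNA library in HEPES–potassium acetate buffer at 33 °C for 0–8 or 0–960 min. Uncleaved targets were sequenced and normalised to depth and to weakly complementary targets, three trials were pooled, and k3 was capped at 0.0001 min^-1. The pre-steady-state cleavage rate came from a burst-and-steady-state fit.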
In the case of UCCUGGAACAGCUUGCAUAGUAUUUUGUAA, the “pre-steady-state target cleavage rate” value is reported as 0.0402 ± 0.012. UCCUGGUACAGCUUGCAUAGGAUUUAGUUA was tested, and the “pre-steady-state target cleavage rate” value was 0.00737 ± 0.0052. UCCUCCUACAGCAAGCAUAGUAUUUACAAA was tested, and the “pre-steady-state target cleavage rate” value was 0.172 ± 0.032. UCCUGGAACAGCUAGCAUAGUAUUUUCAAA was tested, and the “pre-steady-state target cleavage rate” value was 0.0419 ± 0.014. With UCCUGGAUCUCGUUGCAUAGUAUUUUCAAA the “pre-steady-state target cleavage rate” value was 0.0482 ± 0.013. In the case of UCCUGGAUGUCCUUCCUUAGUAUUUAGUUA, the “pre-steady-state target cleavage rate” value is reported as 0.00908 ± 0.0046. With UCCUGGAUCAGCUUCGAUAGUAUUUACAAA the “pre-steady-state target cleavage rate” value was 0.00974 ± 0.005. UCCUGGAUGUCGAUCCAUAGUAUUUAGUUA was tested, and the “pre-steady-state target cleavage rate” value was 0.00686 ± 0.0039. For UCCUGGAUGUCCUUGGAUAGUAUUUAGAUA, the “pre-steady-state target cleavage rate” value was 0.129 ± 0.035. For UCCUGGUACAGCUUGCAUAGUAUUUACUUA, the “pre-steady-state target cleavage rate” value was 0.103 ± 0.025. In the case of UCCUGGUACAGCUUGCAUAGUAAAUAGUAA, the “pre-steady-state target cleavage rate” value is reported as 0.151 ± 0.045. For UCCUGGAUCAGCUUGCUAAGUAUUUAGUAA, the “pre-steady-state target cleavage rate” value was 0.0344 ± 0.01. In the case of UCCUGCUACAGCUUGCAUAGUUAUUUCAAA, the “pre-steady-state target cleavage rate” value is reported as 0.0109 ± 0.0051. With UCCUGGAUGUCGAACGUAUGUAUUUAUUUA the “pre-steady-state target cleavage rate” value was under 0.0001. With UCCUCCUACAGCUUGCAUUCUAUUUACAAA the “pre-steady-state target cleavage rate” value was 0.0257 ± 0.0099. UCCUGCUAGUCCUUGCAUAGUAUUUACAAA was tested, and the “pre-steady-state target cleavage rate” value was 0.0056 ± 0.004. For UCCUGGAUCAGCUUGCAUAGAUUUUAGAAA, the “pre-steady-state target cleavage rate” value was 0.00651 ± 0.0043. For UCCUGGAUCACGAUGCAUAGUAUUUACAAA, the “pre-steady-state target cleavage rate” value was 0.0606 ± 0.015. For UCCUGCUACAGCUUGCAUAGUAUUAUCAAA, the “pre-steady-state target cleavage rate” value was 0.0862 ± 0.026. For UCCUGGAACAGGUUGCAUAGUAUUUACAAA, the “pre-steady-state target cleavage rate” value was 0.0582 ± 0.013. For UCCUGGUUGAGCUUGCAUAGUAUUUACAAA, the “pre-steady-state target cleavage rate” value was 0.0198 ± 0.0068. For UCCUGGAACAGCUUGCAUAGUAAAAUCAAA, the “pre-steady-state target cleavage rate” value was 0.0152 ± 0.008. With UCCUCCUACAGCUUGCAUAGCUAUUUAGUUA the “pre-steady-state target cleavage rate” value was 0.0126 ± 0.0058. UCCUGGAUGUCGAUGCAUAGUAUAAAGUUA was tested, and the “pre-steady-state target cleavage rate” value was 0.0643 ± 0.016. For UCCUGGAUGUCCUUGCAAUGUAUUUAGUAA, the “pre-steady-state target cleavage rate” value was 0.0086 ± 0.0045. UCCUGGUACAGCUUGCAUAGUAUAUAGAUA was tested, and the “pre-steady-state target cleavage rate” value was 0.014 ± 0.0071. In the case of UCCUGGAUGAGCUUGGAUAGUAUUUUGUUA, the “pre-steady-state target cleavage rate” value is reported as 0.141 ± 0.029. UCCUGGAUCAGCUUGCAUAGUAUAAAGAAA was tested, and the “pre-steady-state target cleavage rate” value was 0.0366 ± 0.01. With UCCUGGAUCAGCUUGCAUACUAUUUAGAUA the “pre-steady-state target cleavage rate” value was 0.0139 ± 0.0058. For UCCUGGAACAGCUUGCAUCAGUAUUUAGUUA, the “pre-steady-state target cleavage rate” value was 0.0151 ± 0.0061. For UCCUGGAUCUCGUUGCAUAGUAUUUACAAA, the “pre-steady-state target cleavage rate” value was 0.0638 ± 0.014.

Same assay, conditions: auxiliary factor: none (no GTSF1)
For UCCUGGAUGUCGUUGCAUAGAUUUUAGUUA, the “pre-steady-state target cleavage rate” value was 0.00439 ± 0.0019. For UCCUGGAUGUCGAACGUUAGUAAUUUGUUA, the “pre-steady-state target cleavage rate” value was under 0.0001. With UCCUGGUACAGCUUGCAUACAUUUUAGUUA the “pre-steady-state target cleavage rate” value was 0.00408 ± 0.0037. UCCUGGAUGUCCUUGCAUACAAUUUAGUUA was tested, and the “pre-steady-state target cleavage rate” value was 0.00248 ± 0.0024. With “UCCUGGAUGUCGAUGCAUAGAUAAAUCAAA [g11:g17:cont:t1A]” the “pre-steady-state target cleavage rate” value was under 0.0001. In the case of “UCCUGGAUGAGCUUGCUAUCAUAAAUCAAA [g15:g21:cont:t1A]”, the “pre-steady-state target cleavage rate” value is reported as under 0.0001. UCCUGGAUGUCGAACGAUGAGUAUUUAGUUA was tested, and the “pre-steady-state target cleavage rate” value was under 0.0001. With UCCUGGAUGUCGAACCAUAGUAAAUAGUUA the “pre-steady-state target cleavage rate” value was under 0.0001. “UCCUGGAUGUCGAACGUAUGUAUUUUCAAA [g6:g11:cont:t1A]” was tested, and the “pre-steady-state target cleavage rate” value was under 0.0001.
